Values joined by “and” are separate entries in the source; they are usually repeats but may differ in a detail not shown here. Identical values can stand only once. Results filed as inconclusive are left out. A structure can be active in one record and inactive in another. Active and inactive are the calls of the source. Rule for the calls: active = hit-call score of the fitted dose curve at least 0.9, where 1 is the maximum; inconclusive = response in the unintended direction; inactive = score below 0.9.
Molecular target: Nuclear receptor subfamily 1 group I member 2 (Mus musculus) (UniProt O54915)
Experiment: ATG_mPXR_XSP2: Attagene TRANS-FACTORIAL Multi-Species (XSP1) HepG2 Assay for mouse Pregnane X Receptor (PXR) (AID 2283831)
Experimental: ATG_XSP2_multi-species_TRANS is a cell-based, multiplexed assay created by modifying the existing Attagene TRANS-FACTORIAL system to include a panel of nuclear receptors from some or all the following species: human (Homo sapiens), mouse (Mus musculus), frog (Xenopus laevis), zebrafish (Danio rerio), chicken (Gallus gallus), and turtle (Chrysemys picta). The ECOTOX-FACTORIAL format uses HepG2, a human liver cell line, with measurements taken at 24 hours after chemical dosing in a 24-well plate. Xsp2 included 3 nM 6-alpha-fluorotestosterone and 1.5 nM norgestrel to stimulate the androgen receptor.ATG_mPXR_XSP2 is one of 29 assay components measured or calculated from the ATG_XSP2_multi-species_TRANS assay. It is designed to make measurements of mRNA induction, a form of inducible reporter, as detected with fluorescence intensity signals by Reverse transcription polymerase chain reaction (RT-PCR) and Capillary electrophoresis technology.The assay endpoint ATG_mPXR_XSP2 was analyzed in the positive analysis fitting direction relative to DMSO as the negative control and baseline of activity. Using a type of inducible reporter, measures of mRNA for gain-of-signal activity can be used to understand the reporter gene at the transcription factor-level as they relate to the gene PXR. Furthermore, this assay endpoint can be referred to as a primary readout, because this assay has produced multiple assay endpoints where this one serves a reporter gene function. To generalize the intended target to other relatable targets, this assay endpoint is annotated to the nuclear receptor intended target family, where the subfamily is non-steroidal.
Human liver HepG2 cells are transiently transfected with multiple reporter transcription units (MRTUs) in 6-well plates using FuGene 6 reagent (Roche; 3 ml FuGene/1 mg DNA). The MRTU constructs are regulated by a cis-regulating element (promoter). […] A major difference between the CIS and TRANS system is that in CIS activities of endogenous TFs are measured, whereas the TRANS assay evaluates changes in activities of exogenous, chimeric NR-Gal4 proteins. […] At the end of 24 hour incubation, total RNA was isolated using TriZol reagent (Invitrogen). The isolated RNA is then reverse-transcribed using oligo(dT) primer and Mo-MLV reverse transcriptase (Invitrogen) with DNAse I (Ambion) treatment for 30 min. The one-tenth of the produced cDNA was amplified by PCR using Taq DNA polymerase (Invitrogen) and two reporter sequence-specific primers. The PCR products were fluorescently labeled by primer extension with 6-arboxyfluorescein (6-FAM) 5'-labeled reporter sequence-specific primer (2 min at 95 C, 20 s at 68 C and 10 min at 72 C) and these products were digested with 5U of HpaI (New England Biolabs) for 2h at 37 C. The fragments were purified using Qiaquick PCR columns (Qiagen), analyzed on an ABI 3130xL genetic analyzer (Applied Biosystems) with peak positions identified by using a set of X-rhodamine (ROX)-labeled MapMarker1000 molecular weight standards (BioVentures). The raw capillary electrophoresis data was processed using Attagraph software (Attagene).

Sequence of Nuclear receptor subfamily 1 group I member 2 (Mus musculus) (O54915 whole entry, looked up): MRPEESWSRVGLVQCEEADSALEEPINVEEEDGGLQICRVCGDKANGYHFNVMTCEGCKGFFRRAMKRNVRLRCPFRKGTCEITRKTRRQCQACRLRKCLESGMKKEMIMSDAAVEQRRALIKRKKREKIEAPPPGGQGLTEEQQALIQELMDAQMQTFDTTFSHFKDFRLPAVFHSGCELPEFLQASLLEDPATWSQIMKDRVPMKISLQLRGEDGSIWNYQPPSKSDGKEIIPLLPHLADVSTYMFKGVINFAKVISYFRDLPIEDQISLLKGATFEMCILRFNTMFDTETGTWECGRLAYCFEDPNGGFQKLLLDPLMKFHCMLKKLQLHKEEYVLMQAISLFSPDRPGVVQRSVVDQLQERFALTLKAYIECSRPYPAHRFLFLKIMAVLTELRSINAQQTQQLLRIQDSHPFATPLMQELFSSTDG

Row | SMILES | AC50 | outcome
1 | O=[N+]([O-])c1ccc(Oc2ccc(Cl)cc2Cl)cc1 | 4.29 µM (active) and 2.99 µM (active) | –
2 | CCCCCOC(=O)c1ccccc1C(=O)OCCCCC | – | inactive
3 | CC(C)(C)C(O)(CCc1ccc(Cl)cc1)Cn1cncn1 (stereo not given) | 4.58 µM (active) and 5.55 µM (active) | –
4 | Oc1ccc2ccc3cccc4ccc1c2c34 | 16.5 µM (active) and 11.1 µM (active) | –
5 | CCCCOC(=O)c1ccccc1C(=O)OCc1ccccc1 | – | inactive
6 | CCC(C)c1ccc(O)cc1 (stereo not given) | – | inactive
7 | CCCCC(CC)COC(=O)c1ccc(C(=O)OCC(CC)CCCC)c(C(=O)OCC(CC)CCCC)c1 (stereo not given) | 100 µM (active) | inactive
8 | Clc1ccc(C(c2ccc(Cl)cc2)C(Cl)(Cl)Cl)cc1 | 4.54 µM (active) | –
9 | Clc1ccc(C(c2ccc(Cl)cc2)C(Cl)Cl)cc1 | 7.95 µM (active) | –
